Measurements from PubChem BioAssay.

Experiment: RPMI8226 myeloma cell viability, profiling panel, resazurin fluorescence, basal, 24 h, PK04 Diversity Set (AID 1180);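 also: RPMI8826 multiple myeloma cell line at 5000 cells per well; test concentration not given here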
Conditions: higher = more signal

Row | Compound | z-score
1 | CCCC[C@H]1OB(O)C[C@H]2C1=C(COc1ccccc1)C[C@H]1C(=O)C=CC(=O)[C@H]12 | 0.262
2 | COCCOC(=O)N1C(=O)[C@@]2(c3ccccc31)[C@H](C(=O)N1CCN(c3ncccn3)CC1)[C@H]1C(=O)O[C@H](c3ccccc3)[C@H](c3ccccc3)N1[C@@H]2c1ccccc1OCCO | 1.69
3 | COC(=O)[C@@]1(Cc2ccccc2)[C@H]2c3cc(C(=O)N(C)C)n(CCO)c3C[C@H]2CN1C(=O)c1ccccc1 | -1.11
4 | [N-]=[N+]=Nc1ccccc1[C@@H]1OC(c2ccc(OCCCO)cc2)=N[C@]1(Cc1ccccc1)C(=O)NCCN1CCOCC1 | -1.73
5 | COc1cc(C(O)C2C=CC3C(=O)N(c4ccccc4)C(=O)C3N2Nc2ccccc2)cc(OC)c1OC (stereo not given) | -0.977
6 | C=CCC(OC(C)=O)[C@@H]1[C@@H](N(Cc2ccc(-c3ccccc3)cc2)C(=O)c2cccc3ccccc23)c2cc(OCCCO)ccc2N1C(=O)Cc1ccc(OC)cc1 (stereo not given in full) | -0.505
7 | Cc1ccc(N2C(=O)c3ccccc3[C@](C)(C(=O)NCCCN(C)C)[C@@H]2c2ccc(CO)cc2)nc1 | -0.0858
8 | CCOC(=O)C[C@H]1[C@H](OC(=O)Cc2ccc3c(c2)OCO3)[C@@H](NC(=O)Cc2ccc(OC)cc2)c2cc(OCCCO)ccc2N1C(=O)Cc1ccc(OC)cc1 | 1.02
9 | O=C1N(CCS(=O)(=O)c2ccccc2)c2ccccc2C[C@]12N=C(c1ccc(OCCCO)cc1)O[C@@H]2c1ccccc1 | -0.885
10 | C=CCOC(=O)[C@@H]1[C@H]2C(=O)O[C@H](c3ccccc3)[C@H](c3ccccc3)N2[C@H](c2ccc(OCCOC(=O)[C@H]3C[C@H]4C(=O)N5CCC[C@H]5C(=O)N4[C@H]3c3cccc(OCCO)c3)cc2)[C@@]12C(=O)Nc1ccc(I)cc12 | -0.166
